Source: the supplement of paper PMC10338343

Tested on: MILI (PIWIL2) piRISC loaded with L1MC piRNA (26 nt)
Assay: pre-steady-state target cleavage rate (min^-1); guide: L1MC piRNA 5'p-UAACUAAAUACUAUGCAAGCUGUAGG; MIWI and MILI are mouse PIWI proteins and EfPiwi is from a freshwater sponge; tags in brackets are library labels; higher = faster piRNA-guided slicing of the target
Conditions: auxiliary factor: none (no GTSF1)
How it was run: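 In Cleave-'n-Seq, a transcribed, DNA-blocked target RNA library (0.1 nM) was combined with 1 nM active affinity-purified piRISC bearing one synthetic guide, with or without 500 nM GTSF1 partner protein. Reactions ran in HEPES–potassium acetate buffer at 33 °C for 0–8 or 0–960 min. Uncleaved targets were sequenced and normalised to depth and to weakly complementary targets, three trials were pooled, and k3 was capped at 0.0001 min^-1. The pre-steady-state cleavage rate was obtained by fitting a burst-and-steady-state model.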

pre-steady-state target cleavage rate, < 0.0001:
UCCUGGAACAGCUUGCAAUCAUAAAUCAAA [g14:g23:cont:t1A]
UCCUGGAUGUCGAACGAUAGUAUUUAGAUA
UCCUGGAUGUCGAACCAUAGUUUUUAGUAA
UCCUGGAUGUCGAACGAUAGUUAAUAGUUA
